Experiment [1] is described as follows: qHTS assay to test for compound auto fluorescence at 535 nm (green) in HEK293 cells (AID 720680).
Experiment [2] can be described thus: qHTS assay to test for compound auto fluorescence at 460 nm (blue) in HEK293 cell free culture (AID 720681). Summed up: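 Test compounds were pinned into cell-free culture medium (DMEM with 10% FBS) and fluorescence was read directly at Ex/Em 405/460 nm. Signals were expressed as fluorescence equivalents of triamterene, with DMSO vehicle as control.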
A general note: In qHTS, concentration-response curves come from the screen itself.

A short description of experiment [3]: qHTS assay to test for compound auto fluorescence at 535 nm (green) in HEK293 cell free culture (AID 720682). Summed up: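 Read-out: 485/535 nm fluorescence intensity, calibrated against fluorescein. Medium only (DMEM + 10% FBS, no cells); test compound or DMSO vehicle added by pintool before plate reading.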
Experiment [4] is described as follows: qHTS assay to test for compound auto fluorescence at 590 nm (red) in HEK293 cell free culture (AID 720683). An outline of the steps: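 Tox21 10K library compounds were pinned into cell-free DMEM with 10% FBS and fluorescence was read at excitation 540 nm. Activity is expressed as Rose Bengal sodium equivalency.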
A short description of experiment [5]: qHTS assay to test for compound auto fluorescence at 590 nm (red) in HepG2 cell free culture (AID 720684). An outline of the steps: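 Red fluorescence (540 nm excitation, 590 nm emission) was measured after compound transfer into cell-free MEM supplemented with 10% FBS. Values are equivalencies against Rose Bengal sodium.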
The nature of experiment [6]: qHTS assay to test for compound auto fluorescence at 460 nm (blue) in HepG2 cell free culture (AID 720685). An outline of the steps:
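Compound (23 nL) or DMSO pinned into cell-free MEM with 10% FBS; blue fluorescence read at 405/460 nm excitation/emission, expressed as auto-fluorescence equivalency to triamterene.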

Experiment [7] in a line: qHTS assay to test for compound auto fluorescence at 535 nm (green) in HepG2 cell free culture (AID 720686).
Experiment [8] in a line: qHTS assay to test for compound auto fluorescence at 460 nm (blue) in HepG2 cells (AID 720687). An outline of the steps:
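Cells (2,000/well in MEM with 10% FBS) attached overnight at 37 C, then were exposed to compound or DMSO for 1 hr at 37 C, 5% CO2. Fluorescence read at Ex/Em 405/460 nm, expressed as triamterene-equivalent signal.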

Experiment [9] in a line: qHTS assay to identify small molecule antagonists of the glucocorticoid receptor (GR) signaling pathway - cell viability counter screen (AID 720693). Also: nearly all actives have a fitted effect of over 55% in size.
The nature of experiment [10]: qHTS assay for identifying genotoxic compounds that show differential cytotoxicity against isogenic chicken DT40 cell lines with known DNA damage response pathways - Rev3 mutant cell line (AID 743014). Also: nearly all actives have a fitted effect of over 55% in size. Also: potency is read from the fitted curve at half-maximal effect.
A short description of experiment [11]: qHTS assay for identifying genotoxic compounds that show differential cytotoxicity against isogenic chicken DT40 cell lines with known DNA damage response pathways - Rad54/Ku70 mutant cell line (AID 743015). Also: nearly all actives have a fitted effect of over 60% in size.
Experiment [12] can be described thus: qHTS assay to identify small molecule antagonists of the androgen receptor (AR) signaling pathway - cell viability counter screen (AID 743033; also: nearly all actives have a fitted effect of over 45% in size).
Experiment [13] in a line: qHTS assay to identify small molecule antagonists of the androgen receptor (AR) signaling pathway using the MDA cell line - cell viability counter screen (AID 743041; also: nearly all actives have a fitted effect of over 45% in size). Summed up: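 MDA-kb2 AR-luc human breast carcinoma cells (MMTV-luciferase, AR/GR responsive) were treated with compounds plus R1881 agonist for 16 h at 37 °C. Viability was read as CellTiter-Fluor fluorescence in the same wells as the reporter assay.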

Experiment [14] addresses Glucocorticoid receptor (Homo sapiens) (UniProt P04150). Kind of experiment: qHTS assay to identify small molecule agonists of the glucocorticoid receptor (GR) signaling pathway (AID 720691; active = well fitted activation curve with a large enough effect in the signal ratio in the repeat runs, not every such curve was filed as active; the % refers to the signal ratio). Summed up: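 GR-bla HeLa cells carrying a GRE-driven beta-lactamase reporter, exposed to compounds for 18 h at 37 C. Reporter activation read as fluorescence after 2 h with LiveBLAzer B/G FRET substrate at room temperature.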

Experiment [15] has the same target. Kind of experiment: qHTS assay to identify small molecule antagonists of the glucocorticoid receptor (GR) signaling pathway (AID 720692; active = well fitted inhibition curve with a large enough effect in the signal ratio in the repeat runs, not every such curve was filed as active; the % refers to the signal ratio). An outline of the steps: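 GR-bla HeLa cells carrying a GRE-driven beta-lactamase reporter received compound after 4 h plating, then dexamethasone (5 nM final). After 18 h at 37C, the FRET substrate was loaded for 2 h at room temperature and fluorescence read.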

Experiment [16] in a line: qHTS assay for identifying genotoxic compounds that show differential cytotoxicity against isogenic chicken DT40 cell lines with known DNA damage response pathways - wild type cell line (AID 743012). Also: nearly all actives have a fitted effect of over 60% in size. An outline of the steps: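 Wild-type DT40 cells (300/well) exposed to compounds for 40 hours at 37 C/5% CO2. Viability read by CellTiter-Glo luminescence after 30 min at room temperature.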

The target in experiment [17] is Androgen receptor (Homo sapiens) (UniProt P10275). Kind of experiment: qHTS assay to identify small molecule antagonists of the androgen receptor (AR) signaling pathway (AID 743035; active = well fitted inhibition curve with a large enough effect in the signal ratio in the repeat runs, not every such curve was filed as active; the % refers to the signal ratio). Summed up: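 HEK293 cells stably carrying UAS-beta-lactamase reporter, 2,000/well, given compounds plus R1881 agonist and incubated 16 h at 37C. LiveBLAzer B/G FRET substrate then added for 2 h at room temperature before fluorescence reading.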

For experiment [18] the target is unchanged. The experiment in a line: qHTS assay to identify small molecule agonists of the androgen receptor (AR) signaling pathway (AID 743036; active = well fitted activation curve with a large enough effect in the signal ratio in the repeat runs, with a control signal flat, not every such curve was filed as active; the % refers to the signal ratio). Summed up: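 HEK293 cells stably carrying a UAS-driven beta-lactamase reporter (GeneBLAzer AR-UAS-bla-GripTite) were plated at 2,000 cells/well, rested 4 h at 37C, then exposed to compounds in DMSO for 16 h. LiveBLAzer B/G FRET substrate was added for 2 h at room temperature; fluorescence read.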

Experiment [19] shares this target. The experiment in a line: qHTS assay to identify small molecule agonists of the androgen receptor (AR) signaling pathway using the MDA cell line (AID 743040; also: nearly all actives have a fitted effect of over 20% in size). An outline of the steps:
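MDA-kb2 breast carcinoma cells stably carrying an MMTV-driven luciferase reporter (AR- and GR-responsive) were seeded and held 5 h at 37C, 0% CO2, then exposed to compounds in DMSO for 16 h. Luminescence was read 30 min after ONE-Glo addition.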

Experiment [20] has the same target. Kind of experiment: qHTS assay to identify small molecule antagonists of the androgen receptor (AR) signaling pathway using the MDA cell line (AID 743042; also: nearly all actives have a fitted effect of over 55% in size). An outline of the steps:
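MDA-kb2 cells (human breast carcinoma, stably carrying an MMTV-luciferase reporter responsive to AR and GR) were plated at 3,000 cells/well and preincubated 5 hr at 37C, then given compound plus R1881 agonist for 16 h. ONE-Glo luminescence was read.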

A number with no mark means an inactive call. Inconclusive results are not listed. Activity calls are given as the source filed them. Unless noted, calls follow the shape of the dose curve; as a rule, active = well fitted curve in the direction sought with a large enough effect in the repeat runs; inconclusive = weak or mixed curves; inactive = no such curve, though single readings can be large; an effect the other way counts as inactive or inconclusive.
% is scaled to controls: 0 for no effect and ±100 for the full control effect.

Sequence of Glucocorticoid receptor (Homo sapiens) (P04150 whole entry, looked up): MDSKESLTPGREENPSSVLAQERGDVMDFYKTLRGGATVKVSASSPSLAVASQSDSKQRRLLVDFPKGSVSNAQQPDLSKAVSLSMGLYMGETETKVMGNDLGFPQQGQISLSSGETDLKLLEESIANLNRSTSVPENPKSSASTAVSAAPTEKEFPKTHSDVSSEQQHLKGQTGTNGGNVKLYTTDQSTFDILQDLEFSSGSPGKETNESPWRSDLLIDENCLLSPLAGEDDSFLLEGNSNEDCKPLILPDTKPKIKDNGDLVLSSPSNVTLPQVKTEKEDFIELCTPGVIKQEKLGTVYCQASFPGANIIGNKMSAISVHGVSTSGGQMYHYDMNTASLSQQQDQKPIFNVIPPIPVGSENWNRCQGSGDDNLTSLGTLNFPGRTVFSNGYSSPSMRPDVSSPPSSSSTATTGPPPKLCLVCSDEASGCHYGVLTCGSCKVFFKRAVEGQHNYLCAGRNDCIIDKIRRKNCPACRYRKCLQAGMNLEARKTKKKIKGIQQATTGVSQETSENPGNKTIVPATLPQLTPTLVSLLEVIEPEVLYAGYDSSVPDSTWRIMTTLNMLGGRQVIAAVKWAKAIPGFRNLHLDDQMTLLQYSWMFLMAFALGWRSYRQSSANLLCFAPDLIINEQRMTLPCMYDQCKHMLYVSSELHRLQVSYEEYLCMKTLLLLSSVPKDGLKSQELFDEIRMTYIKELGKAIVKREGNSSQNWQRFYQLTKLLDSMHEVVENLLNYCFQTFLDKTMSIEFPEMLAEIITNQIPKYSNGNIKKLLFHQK
Sequence of Androgen receptor (Homo sapiens) (P10275 whole entry, looked up): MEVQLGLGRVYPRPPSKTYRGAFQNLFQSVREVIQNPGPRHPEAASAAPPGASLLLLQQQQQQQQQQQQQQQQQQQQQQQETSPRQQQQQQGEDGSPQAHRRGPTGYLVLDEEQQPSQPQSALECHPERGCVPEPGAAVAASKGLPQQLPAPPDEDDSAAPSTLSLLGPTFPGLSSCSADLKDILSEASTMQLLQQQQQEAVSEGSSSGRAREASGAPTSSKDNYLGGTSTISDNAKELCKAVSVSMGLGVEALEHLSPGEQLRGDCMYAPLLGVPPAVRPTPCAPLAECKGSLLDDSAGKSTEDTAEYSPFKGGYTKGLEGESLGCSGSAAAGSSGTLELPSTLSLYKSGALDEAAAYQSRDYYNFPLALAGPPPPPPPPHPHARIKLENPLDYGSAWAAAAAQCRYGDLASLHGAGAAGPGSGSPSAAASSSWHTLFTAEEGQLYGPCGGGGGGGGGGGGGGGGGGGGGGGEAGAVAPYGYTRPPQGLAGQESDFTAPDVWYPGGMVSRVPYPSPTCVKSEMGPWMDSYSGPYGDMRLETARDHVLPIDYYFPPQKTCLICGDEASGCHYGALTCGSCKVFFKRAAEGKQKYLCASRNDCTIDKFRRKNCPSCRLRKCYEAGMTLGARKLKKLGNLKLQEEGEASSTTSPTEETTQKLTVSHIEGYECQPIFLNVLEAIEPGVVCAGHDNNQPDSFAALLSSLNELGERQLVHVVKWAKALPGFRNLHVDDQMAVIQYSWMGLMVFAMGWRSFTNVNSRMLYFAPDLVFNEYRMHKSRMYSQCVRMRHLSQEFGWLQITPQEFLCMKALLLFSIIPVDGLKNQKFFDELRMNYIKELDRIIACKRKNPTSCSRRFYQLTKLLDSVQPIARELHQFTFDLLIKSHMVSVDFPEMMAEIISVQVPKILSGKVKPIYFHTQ

In the case of `O=S(=O)(O)c1cc(O)c2ccc(Nc3ccccc3)cc2c1`, the result in [1], in experiment [2], in experiment [3], in [4], in [5] and in [6] was inactive. Moreover, the call in experiment [7], in experiment [8] and in experiment [9] was inactive. For the same molecule, the Potency entry in experiment [10], in experiment [11], in experiment [12] and in [13] was “inactive” in each case.

Consider `C[Si](C)=O`, for which the fluorescence, % of fluorescein in experiment [1] was 0.04% [at 9.17 µM]. Besides, the values for the fluorescence, % of fluorescent control in experiment [2], in experiment [4] and in [6] were -0.225% [at 9.17 µM], -0.414% [at 9.17 µM] and -0.0659% [at 9.17 µM], respectively. Besides, the activity change in experiment [3] is -0.0646% [at 9.17 µM]. In addition, in [5], the fluorescence, % of Rose Bengal was -0.0951% [at 9.17 µM]. Besides, in experiment [7], the fluorescence, % of fluorescein control is 0.113% [at 9.17 µM]. The activation in experiment [14] was 1.09% [at 6.9 µM]. In addition, in experiment [15], the activity change, negative = inhibition is 3.35% [at 7.04 µM]. Also, in experiment [9], the viability change, negative = cytotoxic is -9.5% [at 7.04 µM]. The activity change, negative = cytotoxicity in experiment [16] was 12.9% [at 8.52 µM]; in experiment [11], 1.94% [at 8.55 µM]; in experiment [12], 2.74% [at 7.04 µM]. In addition, the activity, negative = cytotoxicity in experiment [10] is -9.66% [at 8.53 µM].

In the case of `OCCN(CCO)c1cccc(Cl)c1`, the call in [1], in [2], in [3], in experiment [4], in experiment [5] and in experiment [6] was inactive. Also, the outcome in experiment [7], in experiment [8], in experiment [18] and in [19] was inactive. Further, the Potency result in experiment [16], in experiment [10], in experiment [12], in experiment [17], in experiment [13] and in experiment [20] was “inactive” in each case.

Consider `CCCOC(=O)C(C)O` (centres undefined), for which the outcome in experiment [1], in [2], in [3], in [4], in experiment [5] and in [6] was inactive. For the same molecule, the molecule was classed as inactive in [7], in [8], in experiment [18] and in experiment [19]. For the same molecule, the Potency entry in experiment [17], in experiment [13] and in experiment [20] was “inactive” in each case.

For the molecule `CCCCCCCCCCl`, the molecule was called inactive in [1], in [2], in experiment [3], in experiment [4], in [5] and in [6]. Also, the result in experiment [7] and in [8] was inactive. Also, the Potency entry in experiment [16], in experiment [10], in experiment [11] and in experiment [12] was “inactive” each time.

Turning to `CCCCNC1CC(C)(C)NC(C)(C)C1`, the molecule was classed as inactive in experiment [1], in experiment [2], in experiment [3], in experiment [4], in experiment [5] and in experiment [6]. Moreover, the outcome in experiment [7], in experiment [15] and in experiment [9] was inactive. In addition, the Potency result in experiment [14], in [16], in experiment [12] and in [13] was “inactive” in each case. Besides, in experiment [10], the Potency was 48.6 µM (active).

Consider `CN1C(C)(C)CCCC1(C)C`, for which the result in experiment [1], in experiment [2], in experiment [3], in [4], in experiment [5] and in experiment [6] was inactive. In addition, the outcome in experiment [7] and in [9] was inactive. The Potency result in [14], in experiment [16], in experiment [10], in experiment [12] and in [13] was “inactive” each time.

In the case of `O=S(O)(O)=S`, the fluorescence, % of fluorescein in [1] was -0.0177% [at 3.72 µM]. Besides, the fluorescence, % of fluorescent control in experiment [2] is -0.0004% [at 3.72 µM]; in experiment [4], -0.356% [at 3.72 µM]; in [6] it was -0.093% [at 3.72 µM]. For the same molecule, the activity change in [3] was -0.0159% [at 3.72 µM]. The fluorescence, % of Rose Bengal in experiment [5] was -0.0109% [at 3.72 µM]. In addition, in experiment [7], the fluorescence, % of fluorescein control was 0.0353% [at 3.72 µM]. Besides, the results for the viability change, negative = cytotoxic in experiment [9] and in [13] were -8.56% [at 7.04 µM] and -5.99% [at 8.47 µM], respectively. The activity change, negative = cytotoxicity in [16] is -4.81% [at 8.52 µM]; in [11] it was -5.32% [at 8.55 µM]; in [12], 3.7% [at 7.04 µM]. In [10], the activity, negative = cytotoxicity is 5.56% [at 8.53 µM].

`CC(C)=CCOC(=O)c1ccccc1`: the molecule was called inactive in experiment [1], in [2], in experiment [3], in [4], in experiment [5] and in [6]. Besides, the molecule was classed as inactive in experiment [7], in [15] and in experiment [9]. Besides, the Potency entry in experiment [14], in [16], in experiment [10], in experiment [12] and in [13] was “inactive” each time.

As for `COC(=O)CCc1ccc(OCC(O)CNC(C)C)cc1` (centres undefined), the molecule was called inactive in experiment [1], in [2], in [3], in experiment [4], in [5] and in [6]. For the same molecule, the result in experiment [7], in [15] and in experiment [9] was inactive. The Potency entry in [14], in experiment [12] and in [13] was “inactive” each time.

As to `COC(=O)C1CC(=O)C(C(=O)OC)CC1=O` (centres undefined), the fluorescence, % of fluorescein in experiment [1] was -0.0599% [at 3.72 µM]. The fluorescence, % of fluorescent control is 1.67% [at 3.72 µM] in [2], 0.0034% [at 3.72 µM] in experiment [4] and 2.39% [at 3.72 µM] in experiment [6]. Moreover, the activity change in experiment [3] was -0.0001% [at 3.72 µM]. Further, the fluorescence, % of Rose Bengal in [5] is 0.258% [at 3.72 µM]. The fluorescence, % of fluorescein control in [7] was -0.0181% [at 3.72 µM]. Also, the viability change, negative = cytotoxic is -6.7% [at 7.04 µM] in experiment [9] and 6.75% [at 8.47 µM] in [13]. Moreover, the activity change, negative = cytotoxicity is -1.23% [at 8.52 µM] in experiment [16] and -11.9% [at 7.04 µM] in [12]. Also, the activity, negative = cytotoxicity in experiment [10] is 6.72% [at 8.53 µM].

Consider `CC(=O)NCCCCCC(=O)O`, for which the molecule was classed as inactive in experiment [1], in experiment [2], in [3], in [4], in experiment [5] and in experiment [6]. In addition, the call in experiment [7] and in [9] was inactive. Besides, the Potency entry in experiment [16], in experiment [10], in experiment [11], in [12] and in experiment [13] was “inactive” in each case.

In the case of `Nc1ccc2cc(S(=O)(=O)O)cc(O)c2c1`, the call in [1], in experiment [2], in experiment [3], in [4], in experiment [5] and in experiment [7] was inactive. Besides, the result in [18] and in experiment [19] was inactive. The Potency result in experiment [16], in [10], in experiment [11], in [12], in experiment [17] and in experiment [13] was “inactive” in each case. Also, the Potency result in experiment [20] was “inactive”.
